Here are results for 32 compounds from PubChem BioAssay.

Where “and” joins values, the source holds several entries; their conditions need not be identical. Identical values can stand only once.

This test can be described thus: viability profiling in RPMI8226 myeloma cells – cell-based, resazurin fluorescence, basal, 24 h, PK04 Diversity Set, profiling panel (AID 1180).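 Note: RPMI8826 multiple myeloma cell line at 5000 cells per well; test concentration not given here.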 Conditions: higher = more signal. (In general: Alamar Blue is a resazurin reagent that responds to reducing activity.)
Turning to `CO[C@H]1COC(=O)CC=C[C@@H](C)COC(=O)[C@H](CCSC)NC(=O)CC=C[C@@H]1C`, the z-score is -0.0162 and 1. The result for `C=CCN(CCCCC)C(=O)C1N(C(C)(C)CO)C(=O)C2C(C(=O)O)C3C=CC21O3` (configuration not stated) reads -0.725 and -0.827; that for `C=CCN1C(=O)[C@]2(O[C@H](CCn3cc(CCO)nn3)[C@@H]([Si](C)(C)c3ccc(OC)cc3)[C@@H]2C)c2cc(N3C(=O)c4cccc5cccc3c45)ccc21`, -6.26 and -6.25; that for `CCC[C@@H]1C[C@@]1(CCC)[C@@H](NC(=O)c1ccc(-c2ccccc2)cc1)c1cccc(Cl)c1`, 0.889 and -0.275. Consider `C[C@@H]1CC[C@H]2C(=O)O[C@H](CN=[N+]=[N-])CN2[C@H]1c1ccc(Br)cc1`, for which the z-score is -1.38 and 0.417. The result for `C[C@@H]1CN2[C@@H](CC[C@@H](C)[C@@H]2c2ccc(Br)cc2)C(=O)O1` reads 0.967 and -0.0883; that for `COc1ccc(O[C@H]2C=C[C@@H](c3ccccc3)O[C@@H]2COC(=O)CCC(C)=NO[C@H](C)c2cn([C@H](CO)Cc3ccccc3)nn2)cc1`, 0.651 and 0.198. To `CON(C)C(=O)c1nnc2c3ccccc3n(S(=O)(=O)c3ccc(C)cc3)c2n1` belongs -0.691 and -0.232; to `COc1ccc(COC(=O)NN=C2C[C@@H](O)[C@@H](O)[C@@H]3[C@@H]4C(=O)N(C(C)(C)C)C(=O)[C@@H]4CC[C@H]23)cc1`, -0.571; to `COC(=O)C1=C(C)N(Cc2ccccc2)[C@]23O[C@](C(=O)OC)(C(=O)N2[C@@H]1c1ccccc1)[C@@H](C(=O)OC)[C@H]3C(=O)OC`, 0.537 and -0.332. On to `C[C@@H]1CC[C@H]2C(=O)NC[C@@H](O)CN2[C@H]1c1ccc(Br)cc1`, for which the z-score was -0.149 and 0.435. As for `C#CCCCON=C1C[C@@H](O)[C@@H](O)[C@@H]2[C@@H]3C(=O)N(C4CCCCC4)C(=O)[C@@H]3CC[C@H]12`, the z-score was -1.08. Take `C[C@@H]1CC[C@@H](C(=O)O)N[C@H]1c1ccc(-c2ccco2)cc1`: the z-score was determined as 0.285. To `C=CCN(C(=O)C1N(C(C)(C)CO)C(=O)C2C(C(=O)O)C3C=CC21O3)C(C)(C)C` (configuration not stated) belongs -0.319 and -0.0012; to `C=CCN(C(=O)C(c1cccs1)N(C(=O)/C=C\C(=O)O)c1ccc(CCO)cc1)C(C)(C)C` (configuration not stated), 0.0456 and 0.0755. On to `Cc1ccc(S(=O)(=O)N[C@H]2COC(=O)[C@@H](Cc3ccccc3)NC(=O)[C@@H](C)COC(=O)CC=C[C@@H]2C)cc1`, for which the z-score was 0.0023 and 0.238.

`CC(C)[Si]1(C(C)C)OCc2cc(CCCc3cc4c(c(CCc5ccccc5)n3)[Si](C(C)C)(C(C)C)OC4)nc(CCc3ccccc3)c21`: the z-score was 0.583 and -1.16. To `O=c1n(-c2ccccc2)c(=O)n2n1CC[C@@H]1C(=NOC[C@@H](O)COCc3ccco3)[C@H]3O[C@H]3[C@@H](O)[C@@H]12` belongs 0.0942 and -0.433; to `O=C1C[C@]2(c3ccc([N+](=O)[O-])cc3)C(=O)N(Cc3ccccc3)c3cc(CO)ccc3[C@H]2N1C1CCCCC1`, 0.702 and -0.966; to `CCOC(=O)[C@H](CC(C)C)NC(=O)CCC1CC(OC(=O)NCc2cccc3ccccc23)CC2(CCCC(COC(=O)NCc3ccccc3)O2)O1` (some centres not stated), 0.588. The result for `CCOC(=O)c1ccc(NC(=O)O[C@H]2[C@H](OC(=O)Nc3ccccc3)[C@H](OC(=O)Nc3ccccc3)[C@@H](OC)O[C@@H]2CO)cc1` reads -1.53 and -2.7; that for `CC[C@@H]1C(Sc2ccccc2)C(C(=O)O)[C@H](c2ccc(C)cc2)N1S(=O)(=O)c1ccc(C)cc1` (some centres not stated), -1.17 and -0.637; that for `CCCC[C@@H]1CN2[C@@H](CC[C@@H](C)[C@@H]2c2ccc(Br)cc2)C(=O)O1`, 0.387 and 0.756. To `C=CCN(CCCCC)C(=O)C(c1cccs1)N(C(=O)/C=C\C(=O)O)c1ccc(CCO)cc1` (configuration not stated) belongs -0.359 and -0.583. The compound `C=C(C)C(=O)OC[C@@H]1CN2[C@@H](CC[C@@H](C)[C@@H]2c2ccc(Br)cc2)C(=O)O1` displayed a z-score of 0.173. To `COC(=O)C1=C2N(Cc3ccccc3)C(C)=C(C(=O)OC)[C@@H](c3ccccc3)N2C(=O)[C@](O)(C(=O)OC)C1` belongs 1 and -0.272. `C=C[C@@H](C)[C@@H](O)c1ccc(OCCO)cc1`: the z-score is -0.112 and 0.616. As for `C=CCN(Cc1ccccc1)C(=O)C1N(C(C)(C)CO)C(=O)C2C(C(=O)O)C3C=CC21O3` (configuration not stated), the z-score is -0.699 and 0.447. Consider `C=CCN(C(=O)C1N(C(C)(C)CO)C(=O)C2C(C(=O)O)C3C=CC21O3)c1ccc(OC)cc1` (configuration not stated), for which the z-score is 0.592 and -0.39. The result for `COC(=O)c1c2oc(c1C(=O)OC)C(=O)N[C@@H](Cc1ccccc1)Cn1cc(nn1)C1(CCCCC1)NC(=O)N[C@H](CO)CC2` reads 0.688 and 2.64. `C=C[C@H](C)[C@H](O)c1ccc(O)c2ccccc12`: the z-score is -0.54 and 0.1. To `CCOC(=O)C[C@H]1[C@H](OC(=O)c2ccccc2-c2ccccc2)[C@@H](NC(=O)Cc2ccc(OC)cc2)c2cc(OCCCO)ccc2N1C(=O)c1ccc2ccccc2n1` belongs -0.0946 and 0.108.
